# Source: PubChem
# This is a sample that favours compounds with a hit; in the whole collection about 19% have one here.
# TDP1 cell noCPT = qHTS for Inhibitors of human tyrosyl-DNA phosphodiesterase 1 (TDP1): qHTS in cells in absence of CPT; DT40 Tdp1-/- hTDP1 cells, no CPT, ATP luminescence, 48 h; Potency, µM (doses to about 46.2 µM), for the others: at the highest dose activity change, negative = growth inhibition, actives largely listed as inhibitors; 420,000 tested, 15% active; AID 686978, 2013; also: nearly all actives have a fitted effect of over 55% in size
#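 Luminescent ATP content (CellTiter-Glo) served as the growth readout. Knockout chicken DT40 cells expressing human TDP1 were exposed to compounds without camptothecin for a minimum 48 hr at 37 °C.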
# Gal4-VP16 FLuc = Gal4-VP16 reporter inhibition counter-screen; Drosophila S2 Gal4-VP16 UAS-luciferase, luminescence, 20 h; Potency, µM (highest dose often 53.6 µM), for the others: top-dose activity, negative = inhibition, hits mostly inhibitors; 310,000 tested, 3.5% active;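 also: Gal4-VP16 expression switched on by copper sulfate through the metallothionein promoter; nearly all actives have a fitted effect of over 50% in size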
# TDP1 block = TDP1 (human) enzyme inhibition. Q9NUW8. recombinant TDP1, AlphaScreen DNA substrate cleavage. Potency, µM (series often up to 130 µM), inactives show at the highest dose activity change, negative = inhibition, most hits filed as inhibitors. 350,000 tested, 0.28% active. AID 485290; also: nearly all actives have a fitted effect of over 40% in size
# Target sequence (Q9NUW8 whole entry, looked up): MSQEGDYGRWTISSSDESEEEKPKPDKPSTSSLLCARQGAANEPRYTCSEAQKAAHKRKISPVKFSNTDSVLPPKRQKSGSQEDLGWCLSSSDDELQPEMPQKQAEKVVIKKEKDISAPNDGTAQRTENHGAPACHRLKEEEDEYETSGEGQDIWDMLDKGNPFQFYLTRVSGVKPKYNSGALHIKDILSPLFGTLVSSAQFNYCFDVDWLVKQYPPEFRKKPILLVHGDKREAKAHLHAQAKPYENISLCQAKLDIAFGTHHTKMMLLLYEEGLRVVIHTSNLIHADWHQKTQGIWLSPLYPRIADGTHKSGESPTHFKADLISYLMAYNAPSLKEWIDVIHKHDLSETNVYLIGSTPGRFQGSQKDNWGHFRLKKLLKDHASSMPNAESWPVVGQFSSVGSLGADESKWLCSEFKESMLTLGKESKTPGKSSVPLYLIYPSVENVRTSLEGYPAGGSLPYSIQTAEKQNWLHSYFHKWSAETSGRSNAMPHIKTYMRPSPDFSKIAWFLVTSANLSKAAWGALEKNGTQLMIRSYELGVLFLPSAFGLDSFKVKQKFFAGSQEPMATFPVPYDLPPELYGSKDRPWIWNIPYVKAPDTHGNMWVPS
#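 Enzyme-compound mixtures sat 15 min at room temperature, followed by a 5 min reaction with 15 nM final substrate and 10 min with AlphaScreen beads. Recombinant human Tdp1 was used at 1 nM final.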
# DT40 TDP1 CPT = DT40-hTDP1 cell growth loss with CPT; chicken DT40 Tdp1-/-;hTDP1 cells + 20 nM CPT, ATP luminescence, 48 h; Potency, µM (top dose mostly 46.2 µM), without a hit: top-dose activity change, negative = growth inhibition, most hits filed as inhibitors; 420,000 tested, 12% active; AID 686979; also: nearly all actives have a fitted effect of over 55% in size
#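 Chicken DT40 Tdp1-/- cells complemented with human TDP1, 400 cells/well, exposed to compounds plus 20 nM camptothecin for at least 48 h at 37 C; viability read as ATP content by CellTiter-Glo luminescence.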
# RORg inh = inhibitors of mouse ROR gamma transcriptional activity. P51450. Drosophila S2 Gal4-RORgamma UAS-luciferase reporter, 20 h. Potency, µM (series often up to 53.6 µM), without a hit: top-dose activity change, negative = inhibition, most hits filed as inhibitors. 310,000 tested, 5.4% active; also: nearly all actives have a fitted effect of over 60% in size
#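 A Gal4/UAS one-hybrid system in insect cells: metallothionein-promoter Gal4–ROR gamma fusion plus Photinus luciferase reporter. Copper sulfate 700 uM final, 20 hr ambient incubation, luminescent detection after 10 min with reagent.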
# The depositor's hits bear a star; ? = inconclusive; / = no result given; [ ] = dose if it differs, or a comment. Calls follow the shape of the dose curve; as a rule, active = well fitted curve in the direction sought with a large enough effect; inconclusive = small, poorly fitted or top-dose-only effect, or another doubt; inactive = no such curve, though single readings can be large; an effect the other way counts as inactive or inconclusive. % is scaled to controls: 0 for no effect and ±100 for the full control effect; potency is read from the fitted curve at half-maximal effect.
SMILES,TDP1 cell noCPT,Gal4-VP16 FLuc,TDP1 block,DT40 TDP1 CPT,RORg inh
C=CCOCCn1[nH]c2ccccc2c1=O,-10.7%,/,-2.1%,-9.7%,/
COc1cccc(-c2oc3c(c2C#CCCO)C(O)CCC3)c1 (configuration not stated),-15.0%,/,/,-7.5%,/
Cc1ccc(C)c(NC(=O)CN(C)C(=O)c2sccc2C)c1,2.0%,/,4.6%,-0.5%,/
Cc1oc2cc3oc(=O)c(CCC(=O)NCCc4ccccc4F)c(C)c3cc2c1C,23.1µM*,/,4.7%,23.1µM*,/
O=Nc1c(-c2c(O)[nH]c3cc(Br)ccc23)[nH]c2ccccc12,14.6µM*,?,23.6%[56.1 µM],?,3.9%
COc1ccc(NC(=O)c2c(C)oc3ccc(O)c(CN4CCCCCC4)c23)cc1Cl,?,/,3.7%,25.9µM*,/
CCC1Oc2ccc(C)cc2N(CC(=O)NCCCN2CCN(Cc3ccccc3)CC2)C1=O (configuration not stated),-27.1%,0.7%,6.5%,-16.5%,1.8%
CC1(C)SC(C)(C)N(C=O)C1C(=O)O (configuration not stated),3.3%,/,/,-4.8%,/
CC(NC(=O)NC(=O)c1cccc(Cl)c1)c1ccccc1 (configuration not stated),?,-9.3%,4.3%,13µM*,25.1%
Cc1ccccc1CSCC(=O)NC(=O)NCc1ccco1,-1.2%,?,-5.1%,-0.8%,12.8%
CSCCC(NC=O)C(=O)NC(C)C(=O)O (configuration not stated),0.651µM*,/,/,2.91µM*,/
CC1=CC(C)(C)N(C(=O)C(C)N2C(=O)c3ccccc3C2=O)c2c(C)cc(C)cc21 (configuration not stated),/,6.1%,1.0%,/,-42.5%
COc1ccc(OC)c(/C=C2\N=C(c3ccccc3)OC2=O)c1,-14.1%,-4.3%,/,-11.9%,-11.5%
O=C(NC1CC1)C1=C[C@H](c2ccccc2)C[C@H](OCc2ccc(CO)cc2)O1,?,-3.1%,5.1%,?,43.7%
CCOC(=O)c1cnc(-n2nc(C)cc2C)nc1Nc1ccc2c(c1)OCO2,/,-2.0%,-4.0%,/,-29.3%[10 µM]
COc1ccc(S(=O)(=O)Nc2ccc3c(c2)OCCO3)cc1Cl,?,?,0.0%,23.1µM*,?
O=C(NCc1cccs1)N[C@@H](Cc1ccccc1)C(=O)O,-1.0%,-1.0%,2.4%,7.2%,2.1%
CC(=O)NCCC(Cc1ccccc1)c1ccco1 (configuration not stated),-6.0%,?,4.9%,-8.6%,-43.9%
C(=N\Nc1nc(-c2ccccc2)cs1)/c1cccnc1,?,-4.6%[0.365 µM],5.3%,12.6µM*,9.3%
COc1ccccc1N1CCN(C(=O)c2cc(C)oc2C)CC1,?,-9.7%,0.0%,-13.8%,-4.8%
COc1ccc(OC)c(CCNc2ncnc3onc(C)c23)c1,5.17µM*,/,2.1%,7.31µM*,/
COc1ccc2[nH]c3c(=O)n(/N=C/[C@H]4C(C)C=C(C)CC4C)c(=O)[nH]c3c2c1 (some centres not stated),16.4µM*,-18.8%,2.9%,18.4µM*,4.5%
O=C(Nc1nc(-c2ccccc2)cs1)c1cccc([N+](=O)[O-])c1,?,-9.3%,7.7%,?,-21.5%
COc1ccc(C2C(C(=O)c3ccccc3)=C(C)Nc3nc4ccccc4n32)c(OC)c1 (configuration not stated),?,-1.6%,3.9%,?,6.31µM*
Cc1ccc(S(=O)(=O)CC(=O)c2ccc(C(C)(C)C)cc2)cc1,?,9.9%,-3.1%,?,29.5%
CCC1CCc2sc(C(=O)NNC(=S)NCC3CCCO3)cc2C1 (configuration not stated),?,/,-0.5%,?,/
O=C(CSc1ccc2ccccc2n1)N/N=C/c1ccccc1O,5.8µM*,3.16µM*,/,5.17µM*,1.41µM*
CC1CCN(CCc2nc3cc(NC(=O)Nc4ccccc4)ccc3n2C)CC1,?,2.1%,6.0%,20.6µM*,-3.5%[10 µM]
